L major viab: inhibitors of Leishmania major promastigote growth; Leishmania major promastigotes, resazurin fluorescence viability; inhibition, % at 10 µM; 9% of 200,000 active; in the data active = inhibition above about 50%;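 also: promastigotes grown with compound for 44 hours at 28 °C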
WT yeast gro inh: growth inhibition of WT yeast, mitochondrial fusion screen. inhibition, % at 10 µM. AID 1362. mitochondrial fusion phenotypic screen, WT strain. 2.1% of 190,000 active; in the data active = inhibition above about 58%; tested in S. cerevisiae
ROMK mod: human ROMK K+ channel modulation, primary screen | P48048 | Tet-inducible ROMK, thallium flux fluorescence; actives lie on both sides | B-score at 10 µM | 2% of 130,000 active;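 active = signal ratio slope over the read window, or its plate-corrected B-score, at least 3 SD from the plate mean, either direction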;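 also: B-score of the F/F0 ratio slope over 7 to 12 s after thallium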
Cl transport mod: modulators of human KCC2 chloride dependent transport; AID 1456; B-score of Tl+ flux slope (higher = more flux/activation; lower = inhibition) at 10 µM; 2.2% of 190,000 active; KCC2 cells, thallium flux FluoZin-2 fluorescence;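 active = thallium flux slope and its plate-corrected score both differing from the plate sample mean at a set confidence after two filtering rounds, in either direction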;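 also: slope of fluorescence scaled to starting intensity during 10 to 20 s after thallium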
Target sequence (Q9H2X9 whole entry, looked up): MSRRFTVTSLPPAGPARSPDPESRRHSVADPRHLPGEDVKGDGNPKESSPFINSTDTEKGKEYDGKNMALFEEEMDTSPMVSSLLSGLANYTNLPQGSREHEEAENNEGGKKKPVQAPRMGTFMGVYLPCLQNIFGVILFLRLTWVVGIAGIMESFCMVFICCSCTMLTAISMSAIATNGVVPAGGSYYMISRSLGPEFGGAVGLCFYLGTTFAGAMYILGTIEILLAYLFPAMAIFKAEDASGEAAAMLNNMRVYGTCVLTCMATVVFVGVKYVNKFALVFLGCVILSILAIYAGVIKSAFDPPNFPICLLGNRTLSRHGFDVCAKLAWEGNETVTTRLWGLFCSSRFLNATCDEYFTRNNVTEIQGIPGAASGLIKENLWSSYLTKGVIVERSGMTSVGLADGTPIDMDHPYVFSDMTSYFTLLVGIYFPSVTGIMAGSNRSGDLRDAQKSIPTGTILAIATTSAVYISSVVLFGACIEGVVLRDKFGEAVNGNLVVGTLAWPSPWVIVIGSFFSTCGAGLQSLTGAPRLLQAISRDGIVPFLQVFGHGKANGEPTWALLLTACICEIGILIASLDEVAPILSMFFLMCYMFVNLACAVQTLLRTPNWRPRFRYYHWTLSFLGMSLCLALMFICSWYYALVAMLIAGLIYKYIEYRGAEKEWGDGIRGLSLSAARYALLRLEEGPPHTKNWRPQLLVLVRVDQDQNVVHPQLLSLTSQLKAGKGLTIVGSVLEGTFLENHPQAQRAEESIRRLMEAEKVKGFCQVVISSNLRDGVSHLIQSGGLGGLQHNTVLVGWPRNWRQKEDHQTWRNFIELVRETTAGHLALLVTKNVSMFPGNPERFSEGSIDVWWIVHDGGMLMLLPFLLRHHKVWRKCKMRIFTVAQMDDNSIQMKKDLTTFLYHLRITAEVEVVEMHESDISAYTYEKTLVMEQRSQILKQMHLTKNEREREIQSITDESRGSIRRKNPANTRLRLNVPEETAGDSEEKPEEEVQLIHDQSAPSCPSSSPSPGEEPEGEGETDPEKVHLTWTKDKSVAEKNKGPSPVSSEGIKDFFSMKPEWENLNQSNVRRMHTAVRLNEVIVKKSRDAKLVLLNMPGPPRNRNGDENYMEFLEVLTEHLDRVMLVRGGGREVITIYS
Calpain2 inh: inhibitors of pig calpain II; purified calpain II, fluorogenic peptide substrate, 30 min; inhibition, % at 16 µM; 0.37% of 220,000 active;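 active = inhibition above about 50%, limit read from the data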
An asterisk follows results filed as active; x = not tested or not shown. Sampled rows, rich in hits. Any-hit rate of the full collection: about 12%.

SMILES	L major viab	WT yeast gro inh	ROMK mod	Cl transport mod	Calpain2 inh
Cc1no[n+]([O-])c1COc1ccc(/C=N/n2nnnc2N)cc1	57.5*	-12.2	x	-0.186	1.5
CCOc1ccc(NC(=O)NCc2cccnc2)cc1	4.0	-0.5	-0.506	0.46	-24.0
c1ccc(N2CCN(c3nnnn3-c3ccccc3)CC2)cc1	15.3	17.7	-0.839	0.00803	16.5
Fc1ccc(-c2cc3nc(-c4ccccc4)cc(N4CCOCC4)n3n2)cc1	6.2	x	-0.058	0.883	-478.3
CCCc1cc(-c2n[nH]c(=S)n2C(C)c2ccccc2)cs1 (stereo not given)	0.1	63.8*	0.0556	7.56*	27.9
COc1cc(/C=C2\SC(c3ccc(C)cc3)=NC2=O)cc(OC)c1O	57.5*	8.4	x	x	-38.5
CCN(CC)CCOC(=O)c1ccc(NC(=O)c2cn(-c3ccccc3)nc2-c2cccs2)cc1	22.4	89.8*	0.141	1.07	-45.9
Cc1cc(N=Cc2c(O)n(-c3cccc(Cl)c3)c(=O)c3ccccc23)no1	1.3	7.3	-0.112	0.958	-5.6
O=C(NCCCn1ccnc1)c1noc2c1CCc1ccccc1-2	88.4*	-9.1	x	-1.18	-6.3
N#Cc1nc(COc2ccccc2)oc1N1CCN(c2cccc(Cl)c2)CC1	-7.3	13.6	0.339	-1.41	55.9*
Cc1ccc2cc3c(N)c4c(C)ccc(C)c4nc3nc2c1	100.5*	32.8	-2.65	0.516	22.6
O=C(CN(c1cccc(C(F)(F)F)c1)S(=O)(=O)c1ccc(Cl)c([N+](=O)[O-])c1)NCc1ccccc1Cl	99.9*	-10.4	-0.0957	-0.043	18.4
CC(C)N(C(=O)CS(=O)(=O)c1ccc(Cl)c(Cl)c1)C(C)C	85.4*	0.1	0.0409	0.181	11.3
CSc1ccc(C2(O)Cc3cccc[n+]3C2c2ccccc2)cc1 (stereo not given)	x	x	x	0.524	0.3
O=C(CN1CCC(NC(=O)c2ccc(Br)cc2)CC1)NCc1cccs1	-7.3	-0.9	0.852	-1.49	-25.4
O=C(N/C=C/n1cnc2cc(C(F)(F)F)ccc21)c1ccccc1F	0.3	14.1	-0.0132	-0.546	4.7
NS(=O)(=O)c1ccc(NCc2cc(Cl)ccc2OCc2ccc(F)cc2)cc1	54.4*	13.3	-0.108	-1.5	17.3
COc1cc(NC(=O)C2CCCO2)c(OC)cc1NC(=O)c1ccccc1 (stereo not given)	83.3*	28.2	x	-0.529	-29.7
C/C(=N\NC(=O)c1ccc(O)cc1)c1cc2ccccc2o1	22.8	-0.4	0.318	-2.47	8.4
Cc1c(OCc2ccccc2)cccc1OCc1ccccc1	-1.1	65.6*	1	0.434	17.0
CN1CCN(C(=O)CCn2nc(-c3ccccc3)c3ccccc3c2=O)CC1	53.6*	29.1	0.191	-0.789	15.2
COc1cccc(N/C(SCc2cccc([N+](=O)[O-])c2)=C(/C#N)C(=O)NCc2cccs2)c1	87.1*	12.9	-0.222	-1.53	14.7
CCN(CC)C(=O)COc1ccc(Br)cc1Cl	-4.7	-20.8	x	x	-8.4
CC1CN(CC(O)COC(c2ccc(Cl)cc2)c2ccc(Cl)cc2)CC(C)O1 (stereo not given)	66.9*	57.3	x	0.804	-14.8
Cc1cccc(NCc2nc3ccccc3n2C)c1	-0.6	11.4	-0.885	-2.59	-4.2
SMILES	L major viab	WT yeast gro inh	ROMK mod	Cl transport mod	Calpain2 inh
O=C(NNC(=O)c1ccc([N+](=O)[O-])o1)c1ccccc1	97.7*	-3.9	x	-0.0198	21.3
Fc1cccc(NC(=S)N2CCCCC2)c1	14.2	11.6	x	0.791	-31.1
O=C(NNC(=O)c1sccc1-n1cccc1)c1cccc(Cl)c1	-1.8	13.9	x	12.1*	-23.8
O=C(CCN1C(=O)C2C3CCC(C3)C2C1=O)Nc1ccc(Br)cc1 (stereo not given)	60.1*	3.5	x	-0.394	6.8
Cc1cccc(C)c1N1CCN(S(=O)(=O)N(C)C)CC1	-2.7	4.7	-0.773	-0.247	-1.1
COc1ccccc1NC(=O)Cn1cncc1-c1ccc([N+](=O)[O-])cc1	-5.2	8.0	-1.1	-0.496	4.6
CC(=O)NN1C(=O)c2ccccc2NC1c1ccco1 (stereo not given)	-5.3	6.3	-0.192	0.368	-441.1
COCCNC(=O)c1cccc(C)c1[N+](=O)[O-]	-6.0	4.3	x	0.683	3.6
Cc1cccc(NC(=S)NC2CC3CCC(C2)N3Cc2ccco2)c1 (stereo not given)	79.5*	5.3	x	-0.474	-3.9
CCOC(=O)c1ccc(NC(=O)Nc2ncccc2C)cc1	9.3	1.4	-0.76	-0.345	51.1*
COc1ccc(-c2oc(/N=C/N3CCOCC3)c(C#N)c2-c2ccc(OC)cc2)cc1	38.3	16.2	-0.0872	x	-24.6
CC(O)c1nc2ccccc2n1CCOc1ccccc1 (stereo not given)	6.2	-15.7	-1.22	-0.847	-18.8
COc1ccc(S(=O)(=O)N(C)CC(=O)N2CCC(C)CC2)cc1Cl	97.4*	-9.6	0	0.882	-26.2
Cc1cc(=O)n2[nH]c(SCc3ccccc3)nc2n1	-8.7	-5.2	-0.825	-2.86	13.1
O=[N+]([O-])c1nn(-c2ccccc2)n(O)c1=NCCc1ccccc1	91.3*	-35.9	-0.988	0.0169	-0.2
Cc1cc(C)cc(N(C(=O)CCC(=O)Nc2cc(C)on2)C(C(=O)NC2CCCC2)c2ccco2)c1 (stereo not given)	88.5*	-5.5	-1.43	0.42	42.3
Cc1nn(-c2ccccc2)c(C)c1C(=O)OCC(=O)N1c2ccccc2NC(=O)C1(C)C	87.8*	-5.1	0.0449	-1.21	23.2
CCOc1cc(CNCCCN2CCOCC2)ccc1OCC(=O)Nc1cccc2ccccc12	100.5*	-8.0	x	x	-0.5
c1ccc(-c2ccc(C3=Nn4c(Cn5nnc6ccccc65)nnc4SC3)cc2)cc1	8.2	28.6	-0.577	-0.266	-128.6
CC(=O)c1cccc(CN2CCN(C3CCCC3)C(CCO)C2)c1 (stereo not given)	44.9	-3.0	-0.202	0.294	-0.6
CCCCOC(=O)c1ccc(NC(=O)Nc2ccc(OC)c(OC)c2)cc1	1.2	12.9	-0.221	0.293	-49.4
COC(=O)COc1ccc(/C=N/NC(=O)c2ccc(N(Cc3ccccc3)S(C)(=O)=O)cc2)cc1	58.4*	-8.1	0.597	0.693	3.0
COc1cc(C=C(C(C)=O)C(C)=O)ccc1O	62.7*	-9.9	x	x	3.2
NC(=O)CC(NC(=O)c1ccccc1)c1ccc(NCCc2ccc(F)cc2)c([N+](=O)[O-])c1 (stereo not given)	x	x	x	-0.046	-15.1
O=C(Nc1c2c(nc3ccccc13)CCCC2)c1ccccc1F	-3.0	-22.5	-0.814	-0.414	37.5
SMILES	L major viab	WT yeast gro inh	ROMK mod	Cl transport mod	Calpain2 inh
COc1cc(OC)c(NC(=S)Nc2cc(Cl)cc(Cl)c2)cc1Cl	35.2	82.7*	x	1.49	-9.2
COc1ccc(CCNC(=O)c2cc(C(=O)c3cc(Cl)ccc3O)cn(CCc3ccc(OC)cc3)c2=O)cc1	99.5*	20.8	-0.77	-0.281	-24.1
CC(C)NC(=S)NCc1cccnc1	-3.1	-5.6	x	-0.413	-20.8
C/C(=N\O)C1CCCCC1	x	x	0.135	0.713	-6.3
Cc1ccc(COc2ccc(/C=N/O)cc2)cc1	58.1*	-8.6	-1	-0.821	8.4
CCNC(=S)N/N=C(\C)c1cc2ccccc2o1	-4.6	8.5	x	9.11*	-26.7
CCOC(=O)c1ccc(Oc2nc(N(C)C)nc(N(C)C)n2)cc1	-0.6	11.7	-1.13	x	-12.5
CCc1cc(C(=O)Cc2nc3ccccc3s2)c(O)cc1OCC(=O)O	x	x	x	-0.577	33.9
CCCOc1ccc(CCC(=O)N/N=C/c2ccncc2)cc1	x	x	-0.00361	-0.625	20.4
CC1Oc2ccccc2N(CC(=O)NCc2ccc3c(c2)OCO3)C1=O (stereo not given)	-0.7	4.0	0.00541	-0.589	25.6
O=S(Cc1ccc(Br)cc1)Cc1nnc(SCc2ccc(Br)cc2)n1-c1ccccc1 (stereo not given)	5.2	82.1*	-0.845	-0.652	18.2

Screening results deposited in PubChem by several laboratories.
